This note sets out measurements from PubChem BioAssay AID652126 (The Scripps Research Institute Molecular Screening Center, 2013).

In all, about 370,000 compounds went through this assay and about 3,700 (1%) were called active.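 How the source made its calls: active means activation above the mean over all tested compounds plus 3 SD (cut at about 0.9% in these data); inactive means the rest.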 Many of the other results were omitted from the sample, so actives are more common in it than they were.

This assay has as its system Nuclear hormone receptor DAF-12 (Strongyloides stercoralis). The assay is described as follows: ssDAF-12 driven luciferase reporter activation – cell-based, luminescence, HEK293, GRIP1 co-expression, lit1-tk-luc, primary screen (AID 652126).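 Further: 0% = DMSO-only wells and 100% = 3 µM delta7-dafachronic acid wells.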 The settings on record: HEK293 ssDAF-12/GRIP1 lit1-tk-luc reporter, at 6.8 µM, stronger effect = higher value, % of 3 µM dafachronic acid response. (Reporter assays use an easily measured gene product as a stand-in for the process of interest.)
`COC(=O)c1cccc(Cn2ccc3ccc(-c4ccc5ccn(C(=O)C6CCCCC6)c5c4)cc32)c1`: the activation is -1.1% (inactive).
Under `COc1ccccc1C(=O)N/C(=C/c1ccco1)C(=O)Nc1ccc(C(=O)O)cc1` stands 1.14% (active); under `Cc1cc(Br)cn2c(Cc3ccccc3C(F)(F)F)c(C3CCCCC3)nc12`, -0.29% (inactive); under `CC(C)(C)N(CC#CCC(O)(c1ccccc1)C1CCCC1)CCO` (stereo unspecified), -0.45% (inactive).
Turning to `COc1cccc(N(C)C(=O)[C@@H](C)[C@@H](O)c2ccc3ccccc3c2)c1`, the activation was -1.07% (inactive).
Under `O=C(NCCCNC(=O)c1ccccc1Cl)c1cnccn1` stands -0.77% (inactive); under `CCN(CCNC(=O)C1=C(C)C(=O)OC12CCC(C)CC2)c1ccccc1` (stereo unspecified), 3.96% (active); under `CCCC1CCC2(CCCN2CCOC(=O)NCc2ccccc2)CC1` (stereo unspecified), -2.14% (inactive).
Under `O=S1(=O)c2ccc(N3CCN(Cc4ccccc4F)CC3)cc2Oc2ccccc2CN1Cc1cn(Cc2ccc(Cl)cc2)nn1` stands -1.5% (inactive); under `c1csc(-c2nnc(SCc3nc4ccccc4[nH]3)o2)c1`, -0.86% (inactive); under `COc1ccc(C(=O)NC2=NCCS2)c(OC)c1`, 1.63% (active).
Then `COc1cccc(CSc2nnc(-c3cccnc3)n2Cc2ccccc2)c1`, with -1.73% (inactive); and `COc1ccc(C(=O)CSc2nnc(-c3cnccn3)n2-c2ccc(C)cc2)cc1`, with -1.18% (inactive).
In the case of `COc1ccc2c(c1)CN1CN(CCc3ccccc3)S(=O)(=O)CC21` (stereo unspecified), the activation is -0.04% (inactive).
Under `COc1cccc(NC(=O)CC2C(=O)NCCN2C(=S)Nc2ccc(F)cc2)c1` (stereo unspecified) stands -1.35% (inactive); under `Cc1cc(C)cc(NC(=O)N2CCC(N(C)CCC(C)C)CC2)c1`, -1.43% (inactive).
On to `Brc1ccc(C2CC(c3ccccc3)=Nc3ccccc3N2)cc1` (stereo unspecified), for which the activation was 0.69% (inactive).
Then `CCCC[C@H](C(=O)N(CC)c1ccccc1)[C@@H](O)c1ccc2ccccc2c1`, with -1.15% (inactive).
Then `Cc1cccc(N2CCN(C(=O)C3CCN(S(=O)(=O)c4cnc[nH]4)CC3)CC2)c1C`, with -0.57% (inactive); and `COc1ccc(S[C@]2(C(=O)N(C)C)CC(=O)N(c3ccc(OC)cc3)[C@@H]2c2ccc(OC)cc2)cc1`, with -1.42% (inactive); and `COc1ccccc1S(=O)(=O)NCc1ccc(C(=O)N(C)Cc2ccc(F)cc2)cc1`, with -1.02% (inactive).
Under `N#Cc1c(NC(=O)C2CCCO2)sc2c1CCCCC2` (stereo unspecified) stands 2.81% (active).
Consider `C=CCn1c(SCC(N)=O)nnc1-c1ccccc1OC`, for which the activation was -0.81% (inactive).
Under `Cc1ccc2nc(-c3ccccc3)c(CC3CCCCC3)n2c1` stands 1.3% (active); under `O=C(Nc1ccc(F)cc1)c1cc2c(s1)CCCC2`, 0.25% (inactive).
Regarding `O=C(NCCC1=CCCCC1)C1CCN(S(=O)(=O)c2ccc(Cl)s2)CC1`, the activation was -0.79% (inactive).
Then `COc1ccc(/C=C2\CC3(OC(C)=O)CCCN2C3)cc1` (stereo unspecified), with -1.25% (inactive); and `COc1ccc(-n2c(SCC(=O)Nc3ccc(C)c(Cl)c3)nc3ccccc3c2=O)cc1`, with -2.01% (inactive).
For the molecule `Cc1ccc(NC(=O)C2CCCN2C(=O)OCc2ccccc2)cc1C` (stereo unspecified), the activation was -0.56% (inactive).
Under `COc1cccc(C(=O)OCc2cc(=O)oc3c(C)c(C)ccc23)c1OC` stands 1.06% (active).
Then `COC(=O)c1cccc(Cn2ccc3ccc(-c4ccc5ccn(C(=O)c6ccccc6C)c5c4)cc32)c1`, with 0.19% (inactive).
In the case of `N#Cc1ccc(OC[C@@H](O)CN2CCC(C(O)(c3ccccc3)c3ccccc3)CC2)c(F)c1`, the activation was -1.58% (inactive).
Consider `CCOC(=O)[C@]12CCCC3=C1N(CCC3)C(=O)[C@@H](CC(=O)NCC13CC4CC(CC(C4)C1)C3)C2`, for which the activation was -0.93% (inactive).
Under `COc1ccc(C=C(C#N)C#N)c(CSc2ccccn2)c1` stands 2.1% (active); under `COc1cccc(Cn2cc(COC(=O)Nc3ccc(F)cc3)nn2)c1`, -0.68% (inactive); under `CC(=O)c1ccc(NC(=O)c2cc(-c3cccs3)on2)cc1`, -0.86% (inactive).
With `O=C(CN1CCCc2ccccc21)NCc1ccc(F)cc1`, the activation is 1.32% (active).
On to `O=C(CSc1nc2sc3c(c2c(=O)n1-c1ccccc1)CCCC3)NN=Cc1ccc(OCc2ccccc2)cc1`, for which the activation is -0.96% (inactive).
Consider `CC(C)CNS(=O)(=O)CC1NCCc2ccccc21` (stereo unspecified), for which the activation is -0.28% (inactive).
As to `COc1ccc(NCCc2ccccn2)cc1`, the activation is 1.17% (active).
For the molecule `CN1[C@H](Cc2ccccc2)COc2cccc(N3CCSCC3)c2S1(=O)=O`, the activation is -0.12% (inactive).
Under `CC1CC(C)CN(CCCNC(=O)c2csc3c2CCCCC3)C1` (stereo unspecified) stands -1.8% (inactive); under `CC(C)NC(=O)CSc1nnc(COc2ccccc2Cl)o1`, 1.16% (active).
As for `O=C(CSc1nnc(COc2ccccc2)n1-c1ccc(Cl)cc1)Nc1ccc2c(c1)OCO2`, the activation is -0.91% (inactive).
Under `Cc1ccc(NC(=O)c2cnc(SCC(=O)NCC3CCCO3)n(C)c2=O)cc1` (stereo unspecified) stands 1.27% (active); under `Cc1ccc(OCc2nnc(SC3CCc4ccccc4C3=O)n2C)cc1` (stereo unspecified), -0.36% (inactive); under `COc1ccc(S(=O)(=O)/N=C2\C=C(NS(=O)(=O)c3ccccc3)C(=O)c3ccccc32)cc1`, 1.6% (active).
For the molecule `CS(=O)(=O)c1ccccc1C(=O)Nc1ccc2sccc2c1`, the activation is -1.02% (inactive).
Take `COc1ccc(C(=O)CC(=O)c2ccc(C)cc2)c(O)c1`: the activation is -1.3% (inactive).
Then `Cn1c(=O)c2c(nc(NCCNC(=O)c3ccco3)n2Cc2ccccc2F)n(C)c1=O`, with -0.73% (inactive); and `Cc1ccc(NC(=O)c2csc3c2CCCC3)cc1`, with 1.46% (active).
Then `O=C1CC(c2ccc3c(c2)OCO3)N=C2N(CC3CC3)C/C(=C/c3ccccc3)N12` (stereo unspecified), with -1.93% (inactive).
Then `CC(=O)OCCN1CCCC12CCC(c1ccccc1)CC2` (stereo unspecified), with -0.84% (inactive); and `CCC(=O)OCCCN1C(=O)CCC12CCC(c1ccccc1)CC2` (stereo unspecified), with -0.68% (inactive); and `CCOC(=O)c1cc2n(c1N)-c1ccccc1C2=O`, with 1.03% (active).
As for `COC(=O)C1CN(Cc2cn(Cc3ccc(F)cc3)nn2)CCS(=O)(=O)N1Cc1ccc(Cl)cc1` (stereo unspecified), the activation is -2.03% (inactive).
With `Cc1cc(NS(=O)(=O)c2ccc(NC(=O)CSc3nnc(SCc4ccc(F)cc4)s3)cc2)nc(C)n1`, the activation was -1.33% (inactive).
In the case of `COc1cccc(NC(=O)c2cc(S(=O)(=O)N3CCc4ccccc43)cn2C)c1`, the activation is -1.71% (inactive).
Under `O=C(c1cccc(C(F)(F)F)c1)N1CC[C@H]2[C@H](CCCN2Cc2cc(F)cc(F)c2)C1` stands -1.1% (inactive); under `CCN(CC)CC(=O)Nc1sc2c(c1C(=O)c1ccccc1C)CCC2`, -1.11% (inactive).
`C=CCN1C(=O)[C@@H](CC(=O)NCCCCc2ccccc2)[C@]2(C(=O)OCC)CCCCC/C=C/12`: the activation is -1.06% (inactive).
As to `COC(=O)c1ccccc1-n1cc(COC(=O)NCCc2ccccc2)nn1`, the activation is -1.12% (inactive).
In the case of `CC(=O)Nc1nc2ncccn2c1-c1ccc(C(F)(F)F)cc1`, the activation was -0.67% (inactive).
Under `Cn1c(=O)c(Sc2ccc(Cl)cc2)c(O)c2ccccc21` stands 0.04% (inactive); under `CCOC(=O)c1cccc(NC(=O)CN(C)S(=O)(=O)c2ccc(-c3cocn3)s2)c1`, 0.72% (inactive).
Under `COc1cccc(N2CCN(CC(=O)N(C)Cc3ccc(F)cc3)CC2)c1` stands -1.79% (inactive).
Then `COC(=O)C1CCN(C(=O)c2cc(=O)[nH]c3ccccc23)CC1`, with 1.33% (active).
Take `COc1ccnc(C(=O)N2CCC(Oc3cccnc3)CC2)c1`: the activation is -1.55% (inactive).
Under `C#CCN([C@H](C(=O)OC)C(C)CC)S(=O)(=O)c1ccccc1Br` (stereo partly specified) stands -1.85% (inactive); under `Fc1ccccc1-c1cc2cc3c(cc2cn1)OCO3`, 0.96% (active).
`CCCN(c1ccc(C)cc1)c1nc(=O)c2cccnc2s1`: the activation was 1.12% (active).
Then `C=CCNc1nc(Nc2ccc(Cl)cc2)nc(OC)n1`, with -0.26% (inactive); and `COC(=O)[C@]12C[C@H](CC(=O)NCc3cccs3)C(=O)N(CCc3ccc(OC)c(OC)c3)C1=C[C@H](C(C)C)O[C@@H]2C1CC1`, with -0.56% (inactive); and `CCc1cc(C(c2ccccc2OC)N2CCOCC2)c(NC(=O)c2ccccc2)s1` (stereo unspecified), with -1.1% (inactive).
Take `CN(C)[C@H]1CCN(c2cccc3c2S(=O)(=O)N2CC[C@H](C2)O3)C1`: the activation is -0.74% (inactive).
Consider `CCC1CCc2c(sc(NC(C)=O)c2C#N)C1` (stereo unspecified), for which the activation is -1.82% (inactive).
As for `c1ccc2sc(NN=C3CCCC3)nc2c1`, the activation was 1.21% (active).
`COc1ccc(S(=O)(=O)N2CCOCC2)cc1C(=O)NC1CCCCC1`: the activation was -1.6% (inactive).
In the case of `O=C(C1CCCN1S(=O)(=O)c1ccccc1)N1CCc2ccccc2C1` (stereo unspecified), the activation is -1.12% (inactive).
For `CCCCNC(=O)C[C@@H]1C(=O)N(CCc2ccc(Cl)cc2)C2=CCCC[C@]21C(=O)OCC`, the activation was -2.02% (inactive).
On to `Nc1[nH]c(/C=C2/CCCCC2n2[nH]c(=O)n(-c3ccccc3)c2=O)c(Cc2ccccc2)[n+]1Cc1ccccc1` (stereo unspecified), for which the activation is -1.51% (inactive).
Under `COc1ccccc1C(=O)CSc1nnc(-c2ccccn2)n1-c1ccccc1` stands -1.43% (inactive); under `COP(=O)(O)CNC(=O)OCc1ccccc1`, -0.73% (inactive).
Under `COc1ccc([C@H]2CC(=O)C=C(c3ccc(C)cc3)C2)cc1` stands -0.86% (inactive); under `COc1ccc(-n2c(SCC(=O)Nc3ccc4cn[nH]c4c3)nnc2-c2cccnc2)cc1`, -1.16% (inactive); under `CCOC(=O)[C@]12CCCCC/C=C\1N(Cc1ccc(OC)cc1)C(=O)[C@H]2CC(=O)NCc1ccc(C)o1`, -1.69% (inactive).
Under `O=C(CSc1nnc(-c2c[nH]c3ccccc23)o1)c1ccccc1` stands -0.81% (inactive); under `CC(=O)OC12CCCN(C1)/C(=C/c1ccncc1)C2` (stereo unspecified), -1.9% (inactive); under `Cc1noc(C)c1/C=N/Nc1ccc2ccccc2n1`, 1.61% (active).
As to `COCC(=O)N[C@@H]1C[C@@H]2O[C@@H](CO)CC[C@@H]2O[C@@H]1CCc1ccc(-c2ccccc2)cc1`, the activation was -1.17% (inactive).
For `CCCNC(=O)Nc1ccc2c(c1)C(=O)N(C)[C@H]1CC[C@H](CC(=O)NCC3CCCCC3)O[C@@H]1CO2`, the activation was -1.84% (inactive).
